In all, about 48,000 compounds went through this assay and about 13,000 (27%) showed an effect of 50% or more. The list shows a part of the results.
Each compound was assayed on Wolbachia pipientis (assay: Anti-Wolbachia Cell-Based Screen). Conditions: 5 µM.
Assay type: functional
Parameters: scale not given: in the data most compounds retested in dose-response had high values
`Cc1nn2c(N3CCC(C#N)CC3)cc(-c3ccccc3)nc2c1C` was tested, and the “Percent Effect” value was -8.665%.
For `COCCOCCC(=O)Nc1c(-c2ccc(F)cc2)ncn1C`, the “Percent Effect” value was -3.986%.
`Cc1nc(C)n(CC2CCCN(CCNC(=O)OC(C)(C)C)C2)n1` (stereo not drawn) was tested, and the “Percent Effect” value was -2.681%.
`COc1cccc(-n2cc(-c3ccnc(N[C@H](CO)C(C)C)n3)cn2)c1` was tested, and the “Percent Effect” value was 4.852%.
In the case of `O=C(CCn1nnc2ccccc2c1=O)N(CC1CCOC1)C1CC1` (stereo not drawn), the “Percent Effect” value is reported as -7.506%.
`Cc1cc(C2CCCN(C(=O)c3ccc(OCC4CC4)nc3)C2)n[nH]1` (stereo not drawn) was tested, and the “Percent Effect” value was -13.31%.
For `CCC(CC)(CN)NC(C)c1ccccc1` (stereo not drawn), the “Percent Effect” value was 4.415%.
`Cc1cnn(CC2CN(CC(=O)Nc3sccc3C#N)CCO2)c1` (stereo not drawn) was tested, and the “Percent Effect” value was -6.28%.
For `CNS(=O)(=O)c1ccccc1N1CCN(C(=O)NC(C)C)CC1`, the “Percent Effect” value was -1.761%.
In the case of `CCNC(=O)[C@@H]1CCCN1[C@@H](C(=O)NC)c1ccccc1OC.Cl`, the “Percent Effect” value is reported as 2.638%.
In the case of `CC(C)Cc1noc(CN2CCN(c3nccs3)CC2)n1`, the “Percent Effect” value is reported as -10.34%.
With `Cc1nc(C)n(Cc2cccc(NC(=O)NC(C)(CO)C3CC3)c2)n1` (stereo not drawn) the “Percent Effect” value was -1.537%.
With `CC(C)c1ncc2c(n1)CN(Cc1ccc(C(N)=O)cc1)CC2` the “Percent Effect” value was -9.095%.
For `CCOC(=O)NCCC(=O)NCc1ccnc(Oc2ccc(F)cc2)c1`, the “Percent Effect” value was 11.47%.
For `CC1(C)CNC(=O)c2nc(CCCN3CCCC3)[nH]c2C1`, the “Percent Effect” value was -5.112%.
In the case of `CN1CCN(S(C)(=O)=O)c2ccc(F)cc21`, the “Percent Effect” value is reported as -0.158%.
With `CCn1cc2c(n1)C(COC)CN(c1ccc(C)nn1)C2.O=C(O)C(F)(F)F.O=C(O)C(F)(F)F` (stereo not drawn) the “Percent Effect” value was 2.14%.
In the case of `N#Cc1cccnc1Oc1cc(F)c(CN2CCCC2)c(Cl)c1`, the “Percent Effect” value is reported as 85.58%.
`CN1C[C@H](O)[C@]2(CCN(C(=O)NCc3ccccc3)C2)S1(=O)=O` was tested, and the “Percent Effect” value was 101.7%.
For `O=C(COCc1ccccc1Cl)N1CCCC(n2ccnc2)C1` (stereo not drawn), the “Percent Effect” value was 103.7%.
In the case of `O=C(NC[C@]12COC[C@H]1CN(Cc1cccc(F)c1)C2)c1ccco1`, the “Percent Effect” value is reported as 10.17%.
For `CCN1CCN(S(=O)(=O)N2CCc3ccccc3C2)[C@H]2CS(=O)(=O)C[C@H]21`, the “Percent Effect” value was -15.22%.
With `CC(=O)N1CCCN(C(=O)NCc2ccc(-c3ccn[nH]3)cc2)CC1` the “Percent Effect” value was 101.6%.
In the case of `CNC(=O)NC(=O)C(C)N1CCC(c2c[nH]c3ccc(OC)cc23)CC1` (stereo not drawn), the “Percent Effect” value is reported as 1.858%.
For `Cc1cccc(-c2noc(CN3CCc4c(ncn4C4CC4)C3)n2)c1`, the “Percent Effect” value was -0.5665%.
In the case of `CSCc1nc(CCNC(=O)C2CCCN(C(C)=O)C2)cs1` (stereo not drawn), the “Percent Effect” value is reported as 1.152%.
In the case of `Cc1cnc(CN(C)C2CCN(CCn3cc(C#N)cn3)C2)o1` (stereo not drawn), the “Percent Effect” value is reported as 2.575%.
With `CCc1cnc2c(c1Nc1ccc(C)c(F)c1)c(=O)n(C)c(=O)n2C` the “Percent Effect” value was 84.08%.
`CCOCC(=O)N1CCC2(CC1)CC(c1ccccc1)CO2` (stereo not drawn) was tested, and the “Percent Effect” value was 118.3%.
With `CC(C)n1nc(CNc2ncccn2)c2c1CN(S(C)(=O)=O)CC2` the “Percent Effect” value was 3.209%.
For `COc1cccc(-c2n[nH]cc2C(=O)NC(C)CC(=O)O)c1` (stereo not drawn), the “Percent Effect” value was -19.78%.
In the case of `Cc1ccnc(NC(=O)c2cccc(OCc3nnnn3C)c2)c1`, the “Percent Effect” value is reported as 92.28%.
For `Cc1cc(C)c2cc(CNC3CCCCC3)c3nn(C)c(=O)n3c2c1`, the “Percent Effect” value was 108.3%.
For `c1csc(CCC2CCCCN2Cc2noc(C3CC3)n2)c1` (stereo not drawn), the “Percent Effect” value was 94.56%.
With `COCC(=O)N1CCC(C(=O)Nc2ccc(C(C)=O)cc2)CC1` the “Percent Effect” value was -27.44%.
`CN1CCN(C(=O)NCCNc2ncccn2)Cc2ccccc21` was tested, and the “Percent Effect” value was 4.872%.
In the case of `Cc1oc(C)c(C(=O)NCc2cccc(C(N)=O)c2)c1C`, the “Percent Effect” value is reported as 95.24%.
In the case of `c1cnc(NCC2Cn3nnc(-c4ccoc4)c3CO2)nc1` (stereo not drawn), the “Percent Effect” value is reported as 9.551%.
`c1ccc(-c2nccc(CNCC3CCCN3c3cccnn3)n2)cc1` (stereo not drawn) was tested, and the “Percent Effect” value was 1.65%.
With `NCC1CCCN(c2nc(-c3ccccc3)nc3c2CCNCC3)C1` (stereo not drawn) the “Percent Effect” value was -16.76%.
`Cc1cc(CC(=O)NC(C)c2ccc(OCC3CC3)c(F)c2)n[nH]1` (stereo not drawn) was tested, and the “Percent Effect” value was -4.858%.
In the case of `COC(=O)c1ccc2nc(CO[C@H]3CN(CC4CC4)C[C@H]3F)[nH]c2c1`, the “Percent Effect” value is reported as 5.552%.
`CC(C)N(Cc1cccc(Cl)c1)Cc1nc2c(cnn2C)c(=O)[nH]1` was tested, and the “Percent Effect” value was 119.9%.
For `CC1CN(Cc2ccccc2)CCCN1CCS(C)(=O)=O` (stereo not drawn), the “Percent Effect” value was -9.711%.
For `COCc1nnn2c1CN(C(=O)c1ccnnc1)CCC2`, the “Percent Effect” value was -7.41%.
In the case of `COCCN1CCc2ncc(CN(C)C)n2CC1`, the “Percent Effect” value is reported as -10.98%.
In the case of `CN(CC(=O)Nc1ccc(Br)cn1)C(=O)Cc1ccc(O)cc1`, the “Percent Effect” value is reported as -6.927%.
For `O=C(c1ccccc1F)N1CC(c2nc(-c3ccc[nH]c3=O)no2)C1`, the “Percent Effect” value was 1.982%.
In the case of `CCCC(=O)N1CCC(c2nc(O)c3c(n2)CCN(C2CCCC2)C3)C1` (stereo not drawn), the “Percent Effect” value is reported as 91.38%.
For `COc1ccc(OC)c(CN(Cc2ccco2)Cc2[nH]cnc2C)c1.O=C(O)CC(O)(CC(=O)O)C(=O)O`, the “Percent Effect” value was 125%.
With `COc1ccc(C(=O)C2CCCN(c3nccc(N)n3)C2)c(C)c1` (stereo not drawn) the “Percent Effect” value was 21.82%.
In the case of `COC(=O)C(c1ccccc1)N(C)C(=O)c1ccnc(C)n1` (stereo not drawn), the “Percent Effect” value is reported as 100.7%.
With `Cl.Cl.O=C(NC[C@H]1OC[C@@H](NC2CCNCC2)[C@@H]1O)C1CCCC1` the “Percent Effect” value was -10.79%.
With `CCc1nc(CC(=O)N2CCn3c(nnc3C(F)(F)F)C2)cs1` the “Percent Effect” value was -0.3988%.
For `CCC(C)N(Cc1sccc1C)C(=O)c1ccc2cccnc2n1` (stereo not drawn), the “Percent Effect” value was 114.4%.
`Cc1cc(N(C)C)nc(C2CCCN2)n1.Cl.Cl` (stereo not drawn) was tested, and the “Percent Effect” value was 137.4%.
With `Cc1occc1C(=O)N1C[C@@H]2CCCO[C@@H]2[C@H](NS(C)(=O)=O)C1` the “Percent Effect” value was 108.4%.
`CC(=O)N1[C@H](CN(C)C)C[C@@H]2CN(c3ncc(F)cn3)CC[C@@H]21.O=C(O)C(F)(F)F.O=C(O)C(F)(F)F` was tested, and the “Percent Effect” value was -11.57%.
With `O=C(NCC1CCCO1)c1nc2c(s1)CCCN2Cc1ccccc1` (stereo not drawn) the “Percent Effect” value was 98.1%.
`CCCc1cc(C(=O)N(Cc2cccnc2)C2CCCCC2)[nH]n1` was tested, and the “Percent Effect” value was 21.65%.
For `COCCN1C(=O)[C@]2(CC[C@@H]3CN(S(=O)(=O)CC(C)C)C[C@@H]32)N=C1C`, the “Percent Effect” value was -14.47%.
With `CC(C)Cc1cc(C(=O)O)nc2[nH]c(=O)[nH]c(=O)c12` the “Percent Effect” value was 118.2%.
With `CCc1ccccc1OCCCN(C)C(=O)C1CCCN1C(N)=O` (stereo not drawn) the “Percent Effect” value was -6.634%.
In the case of `Cc1ccc(N2CC[C@H]3[C@@H]2CCC(=O)N3CCN2CCOCC2)nn1.O=C(O)C(F)(F)F`, the “Percent Effect” value is reported as -26.64%.
With `CC1CCCCN1Cc1nc(C2CC2)no1` (stereo not drawn) the “Percent Effect” value was 23.82%.
For `CN(C)C(=O)CN1CCCC(CCCc2ccccn2)(C(N)=O)C1` (stereo not drawn), the “Percent Effect” value was 83.83%.
`CCOc1nc2cnccc2n(CC(=O)NCCc2ccccc2)c1=O` was tested, and the “Percent Effect” value was 107.7%.
For `O=C1NCCN(C(=O)CN2CCOC2=O)C1c1cccc(F)c1` (stereo not drawn), the “Percent Effect” value was 1.4%.
`N#Cc1cccc(CN2Cc3nccn3CC(CN3CCCC3)C2)c1.O=C(O)C(F)(F)F.O=C(O)C(F)(F)F` (stereo not drawn) was tested, and the “Percent Effect” value was 90.25%.
`Cc1cc(C)c(CCNC(=O)NCCCC(N)=O)c(C)c1` was tested, and the “Percent Effect” value was -1.921%.
`CN(C)c1ccccc1C(=O)N1CCCC(c2cccc(C(=O)O)c2)C1` (stereo not drawn) was tested, and the “Percent Effect” value was 94.85%.
With `CC(c1ccc(Cl)cc1)N1CCN(CCNS(C)(=O)=O)CC1` (stereo not drawn) the “Percent Effect” value was -1.965%.
With `CCN(CC)c1ccc(C(=O)NCC2(C(N)=O)CCOCC2)cn1` the “Percent Effect” value was -5.685%.
